Assay results taken from paper PMC5700166.
Changes are numbered by the printed parent chain.

Columns and labels:
Assay in all cases: protein-binding microarray (PBM); PBM: ~300 nM protein, 6 mM HEPES pH 7.8, 80 mM KCl, 0.5 mM EDTA, 0.5 mM EGTA, 6% glycerol, 35 ng/ul poly-dIdC, 1% milk, 1 h, room temperature; Ap Aiptasia and Nv Nematostella (sea anemones) / Co Capsaspora / Aq Amphimedon (sponge) / Dm Drosophila / Hu human; RHD is the Rel homology domain; high values mean tight binding
Conditions in all cases: dsDNA, one strand shown
[1] = molecular target: T1, GST-Ap-NF-kB RHD (Exaiptasia pallida (Aiptasia), UniProt A0A913YAJ5 2-422)
T1 sequence: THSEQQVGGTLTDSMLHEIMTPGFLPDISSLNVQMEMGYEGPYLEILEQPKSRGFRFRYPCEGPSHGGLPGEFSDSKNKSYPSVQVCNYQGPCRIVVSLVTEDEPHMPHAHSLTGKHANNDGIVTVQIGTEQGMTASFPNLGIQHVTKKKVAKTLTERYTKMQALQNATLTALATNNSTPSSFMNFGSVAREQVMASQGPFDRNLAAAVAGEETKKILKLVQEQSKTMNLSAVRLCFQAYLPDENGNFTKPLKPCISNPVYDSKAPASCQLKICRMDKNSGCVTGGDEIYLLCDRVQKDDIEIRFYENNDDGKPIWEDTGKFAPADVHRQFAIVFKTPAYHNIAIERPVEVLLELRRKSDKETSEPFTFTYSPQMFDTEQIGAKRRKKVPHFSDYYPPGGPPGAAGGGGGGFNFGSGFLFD

[2] = molecular target: T2, GST-Nv-NF-kB (Cys allele) (Nematostella vectensis, UniProt E5G601 2-411)
T2 sequence: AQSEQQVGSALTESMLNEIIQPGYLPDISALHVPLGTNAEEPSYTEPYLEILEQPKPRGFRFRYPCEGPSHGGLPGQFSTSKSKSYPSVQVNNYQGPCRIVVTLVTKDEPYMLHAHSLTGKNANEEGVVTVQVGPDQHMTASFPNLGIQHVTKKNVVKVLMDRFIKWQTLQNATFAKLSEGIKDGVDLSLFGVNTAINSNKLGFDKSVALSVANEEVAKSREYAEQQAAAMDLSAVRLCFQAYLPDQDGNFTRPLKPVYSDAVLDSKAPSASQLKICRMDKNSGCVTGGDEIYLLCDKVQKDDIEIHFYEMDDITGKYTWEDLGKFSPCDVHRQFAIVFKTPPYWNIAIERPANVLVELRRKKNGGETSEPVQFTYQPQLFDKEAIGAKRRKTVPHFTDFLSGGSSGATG

[3] = molecular target: T3, GST-Nv-NF-kB (Ser allele) (Nematostella vectensis, UniProt A7UNT2 2-411)
T3 sequence: T2 sequence with Q21R, C66S, S207N, E215Q, V217A, E225K, A268E, D399E

[4] = molecular target: T4, GST-Co-NF-kB (Capsaspora owczarzaki, UniProt F1ARL5 200-546)
T4 sequence: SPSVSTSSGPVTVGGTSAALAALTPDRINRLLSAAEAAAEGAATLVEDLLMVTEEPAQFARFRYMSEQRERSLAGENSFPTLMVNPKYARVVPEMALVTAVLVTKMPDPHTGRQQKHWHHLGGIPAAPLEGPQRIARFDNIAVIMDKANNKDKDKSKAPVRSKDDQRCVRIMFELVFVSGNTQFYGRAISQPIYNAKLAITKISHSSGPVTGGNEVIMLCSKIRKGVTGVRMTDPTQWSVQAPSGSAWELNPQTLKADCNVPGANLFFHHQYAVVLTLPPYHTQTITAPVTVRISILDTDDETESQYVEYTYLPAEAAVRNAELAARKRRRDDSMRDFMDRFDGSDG

[5] = molecular target: T5, GST-Dm-Relish (Drosophila melanogaster, UniProt Q94527 99-473)
T5 sequence: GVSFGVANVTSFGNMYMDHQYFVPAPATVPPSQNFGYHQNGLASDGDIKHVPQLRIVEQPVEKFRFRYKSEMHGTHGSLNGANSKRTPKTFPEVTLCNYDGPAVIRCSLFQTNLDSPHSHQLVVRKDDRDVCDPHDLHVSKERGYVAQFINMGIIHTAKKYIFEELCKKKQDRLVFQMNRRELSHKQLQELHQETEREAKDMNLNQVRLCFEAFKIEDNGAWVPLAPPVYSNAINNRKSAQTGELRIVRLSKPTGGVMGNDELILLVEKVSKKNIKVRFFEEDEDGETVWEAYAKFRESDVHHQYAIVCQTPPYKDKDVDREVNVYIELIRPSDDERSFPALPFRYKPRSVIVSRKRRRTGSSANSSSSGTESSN

[6] = molecular target: T6, GST-Aq-NF-kB (Amphimedon queenslandica, UniProt A9Y5G7 2-389)
T6 sequence: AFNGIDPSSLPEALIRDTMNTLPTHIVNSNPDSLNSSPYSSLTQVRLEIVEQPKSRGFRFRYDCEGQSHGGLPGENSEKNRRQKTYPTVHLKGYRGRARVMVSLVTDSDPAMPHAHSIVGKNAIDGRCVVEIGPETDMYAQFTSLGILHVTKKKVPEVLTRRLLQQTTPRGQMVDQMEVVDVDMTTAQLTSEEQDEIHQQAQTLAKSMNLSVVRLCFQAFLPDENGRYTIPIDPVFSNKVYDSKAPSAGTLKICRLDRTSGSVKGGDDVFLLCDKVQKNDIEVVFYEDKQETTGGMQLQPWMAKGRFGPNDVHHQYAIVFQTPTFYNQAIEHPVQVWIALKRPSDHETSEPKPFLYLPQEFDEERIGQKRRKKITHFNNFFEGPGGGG

[7] = molecular target: GST-Hu-p50 (Homo sapiens, UniProt P19838 7-356)
Chain of GST-Hu-p50 (P19838 7-356): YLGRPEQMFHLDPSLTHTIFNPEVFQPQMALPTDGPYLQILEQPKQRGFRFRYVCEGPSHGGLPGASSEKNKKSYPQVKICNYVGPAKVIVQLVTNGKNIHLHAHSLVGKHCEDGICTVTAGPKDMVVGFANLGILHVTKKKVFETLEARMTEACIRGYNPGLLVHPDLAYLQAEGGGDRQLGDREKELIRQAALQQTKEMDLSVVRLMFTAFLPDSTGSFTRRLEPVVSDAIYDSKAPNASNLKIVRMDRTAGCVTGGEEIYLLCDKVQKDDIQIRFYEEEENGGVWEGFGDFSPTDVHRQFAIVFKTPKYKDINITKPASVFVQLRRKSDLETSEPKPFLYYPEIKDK

CCGATTAACATCAGGAAATTCCCTGATGTTAATCGGGTCTTGATTCGCTTGACGCTGCTG
binding signal [1]: 6.31 z-score | binding signal [2]: 9.9 z-score | binding signal [3]: 8.03 z-score | binding signal [4]: 4.13 z-score | binding signal [5]: 6.79 z-score | binding signal [6]: 9.8 z-score | binding signal [7]: 6.16 z-score

CCGATTAACATCACAAAAAACCCTGATGTTAATCGGGTCTTGATTCGCTTGACGCTGCTG
binding signal [1]: 3.76 z-score | binding signal [2]: 4.37 z-score | binding signal [3]: 4.38 z-score | binding signal [4]: 1.78 z-score | binding signal [5]: 5.51 z-score | binding signal [6]: 5.58 z-score | binding signal [7]: 4.61 z-score

CCGATTAACATCAAGGGGGTTTCTGATGTTAATCGGGTCTTGATTCGCTTGACGCTGCTG
binding signal [1]: 9.41 z-score | binding signal [2]: 8.37 z-score | binding signal [3]: 8.76 z-score | binding signal [4]: 2.34 z-score | binding signal [5]: 9.83 z-score | binding signal [6]: 7.81 z-score | binding signal [7]: 7.39 z-score

CCGATTAACATCAGCGGGAATCCTGATGTTAATCGGGTCTTGATTCGCTTGACGCTGCTG
binding signal [1]: 2.44 z-score | binding signal [2]: 3.26 z-score | binding signal [3]: 2.64 z-score | binding signal [4]: 2.25 z-score | binding signal [5]: 6.33 z-score | binding signal [6]: 3.03 z-score | binding signal [7]: 2.21 z-score

CCGATTAACATCAAATTTCCCATTGATGTTAATCGGGTCTTGATTCGCTTGACGCTGCTG
binding signal [1]: 2.36 z-score | binding signal [2]: 4.83 z-score | binding signal [3]: 4.27 z-score | binding signal [4]: 3.32 z-score | binding signal [5]: 2.68 z-score | binding signal [6]: 4.29 z-score | binding signal [7]: 3.86 z-score

CCGATTAACATCACGGGGGGTACTGATGTTAATCGGGTCTTGATTCGCTTGACGCTGCTG
binding signal [1]: 5.05 z-score | binding signal [2]: 3.22 z-score | binding signal [3]: 3.15 z-score | binding signal [4]: 4.54 z-score | binding signal [5]: 3.63 z-score | binding signal [6]: 3.58 z-score | binding signal [7]: 3.25 z-score

CCGATTAACATCAGGGGGAAGACTGATGTTAATCGGGTCTTGATTCGCTTGACGCTGCTG
binding signal [1]: 5.87 z-score | binding signal [2]: 6.01 z-score | binding signal [3]: 6.96 z-score | binding signal [4]: 8.23 z-score | binding signal [5]: 4.92 z-score | binding signal [6]: 5.25 z-score | binding signal [7]: 6.29 z-score

CCGATTAACATCACTATTCCCCCTGATGTTAATCGGGTCTTGATTCGCTTGACGCTGCTG
binding signal [1]: 5.37 z-score | binding signal [2]: 6.24 z-score | binding signal [3]: 7.08 z-score | binding signal [4]: 7.68 z-score | binding signal [5]: 3.2 z-score | binding signal [6]: 4.96 z-score | binding signal [7]: 5.82 z-score

CCGATTAACATCATAAATCCCCATGATGTTAATCGGGTCTTGATTCGCTTGACGCTGCTG
binding signal [1]: 6.78 z-score | binding signal [2]: 7.56 z-score | binding signal [3]: 9.37 z-score | binding signal [4]: 3.91 z-score | binding signal [5]: 7.13 z-score | binding signal [6]: 5.14 z-score | binding signal [7]: 7.11 z-score

CCGATTAACATCAAGAATCCCCTTGATGTTAATCGGGTCTTGATTCGCTTGACGCTGCTG
binding signal [1]: 7.94 z-score | binding signal [2]: 9.47 z-score | binding signal [3]: 10.9 z-score | binding signal [4]: 2.64 z-score | binding signal [5]: 8.39 z-score | binding signal [6]: 7.11 z-score | binding signal [7]: 7.63 z-score

CCGATTAACATCAAATAACCCCCTGATGTTAATCGGGTCTTGATTCGCTTGACGCTGCTG
binding signal [1]: 7.15 z-score | binding signal [2]: 7.1 z-score | binding signal [3]: 7.94 z-score | binding signal [4]: 4.2 z-score | binding signal [5]: 8.44 z-score | binding signal [6]: 7.02 z-score | binding signal [7]: 6.17 z-score

CCGATTAACATCATCAGGGGAAATGATGTTAATCGGGTCTTGATTCGCTTGACGCTGCTG
binding signal [1]: 5.62 z-score | binding signal [2]: 7.05 z-score | binding signal [3]: 8.79 z-score | binding signal [4]: 5.8 z-score | binding signal [5]: 2.39 z-score | binding signal [6]: 4.58 z-score | binding signal [7]: 5.42 z-score

CCGATTAACATCAAGGGGGTTCCTGATGTTAATCGGGTCTTGATTCGCTTGACGCTGCTG
binding signal [1]: 9.16 z-score | binding signal [2]: 6.77 z-score | binding signal [3]: 6.26 z-score | binding signal [4]: 1.68 z-score | binding signal [5]: 10.4 z-score | binding signal [6]: 7.2 z-score | binding signal [7]: 6.65 z-score

CCGATTAACATCAAAGCCCCCCCTGATGTTAATCGGGTCTTGATTCGCTTGACGCTGCTG
binding signal [1]: 5.97 z-score | binding signal [2]: 4.23 z-score | binding signal [3]: 4.62 z-score | binding signal [4]: 4.66 z-score | binding signal [5]: 6.01 z-score | binding signal [6]: 5.12 z-score | binding signal [7]: 4.63 z-score

CCGATTAACATCAAAAATCCCAGTGATGTTAATCGGGTCTTGATTCGCTTGACGCTGCTG
binding signal [1]: 3.43 z-score | binding signal [2]: 3.35 z-score | binding signal [3]: 2.65 z-score | binding signal [4]: 2.44 z-score | binding signal [5]: 7.35 z-score | binding signal [6]: 3.8 z-score | binding signal [7]: 3.5 z-score

CCGATTAACATCAGTTTCCCCCATGATGTTAATCGGGTCTTGATTCGCTTGACGCTGCTG
binding signal [1]: 6.91 z-score | binding signal [2]: 6.51 z-score | binding signal [3]: 8.2 z-score | binding signal [4]: 10.6 z-score | binding signal [5]: 2.94 z-score | binding signal [6]: 5.09 z-score | binding signal [7]: 6.77 z-score

CCGATTAACATCAAAAACTCCCTTGATGTTAATCGGGTCTTGATTCGCTTGACGCTGCTG
binding signal [1]: 5.39 z-score | binding signal [2]: 7.94 z-score | binding signal [3]: 7 z-score | binding signal [4]: 1.96 z-score | binding signal [5]: 6.3 z-score | binding signal [6]: 7.5 z-score | binding signal [7]: 5.92 z-score

CCGATTAACATCAGGACTCCCCATGATGTTAATCGGGTCTTGATTCGCTTGACGCTGCTG
binding signal [1]: 5.91 z-score | binding signal [2]: 3.31 z-score | binding signal [3]: 3.6 z-score | binding signal [4]: 3.44 z-score | binding signal [5]: 6.5 z-score | binding signal [6]: 4.12 z-score | binding signal [7]: 2.97 z-score

CCGATTAACATCAGGGGGACCCCTGATGTTAATCGGGTCTTGATTCGCTTGACGCTGCTG
binding signal [1]: 8.92 z-score | binding signal [2]: 5.39 z-score | binding signal [3]: 4.83 z-score | binding signal [4]: 4.63 z-score | binding signal [5]: 9.89 z-score | binding signal [6]: 8.54 z-score | binding signal [7]: 5.02 z-score

CCGATTAACATCAGGGGTAACCCTGATGTTAATCGGGTCTTGATTCGCTTGACGCTGCTG
binding signal [1]: 4.06 z-score | binding signal [2]: 2.99 z-score | binding signal [3]: 2.19 z-score | binding signal [4]: 4.77 z-score | binding signal [5]: 4.12 z-score | binding signal [6]: 5.1 z-score | binding signal [7]: 3.1 z-score

CCGATTAACATCAAAAGTCCCCGTGATGTTAATCGGGTCTTGATTCGCTTGACGCTGCTG
binding signal [1]: 8.32 z-score | binding signal [2]: 8.18 z-score | binding signal [3]: 7.85 z-score | binding signal [4]: 4.26 z-score | binding signal [5]: 9.25 z-score | binding signal [6]: 7.44 z-score | binding signal [7]: 6.58 z-score

CCGATTAACATCAAATCCCCCCGTGATGTTAATCGGGTCTTGATTCGCTTGACGCTGCTG
binding signal [1]: 8.26 z-score | binding signal [2]: 7.22 z-score | binding signal [3]: 6.8 z-score | binding signal [4]: 7.74 z-score | binding signal [5]: 8.05 z-score | binding signal [6]: 6.07 z-score | binding signal [7]: 6.44 z-score

CCGATTAACATCAGGGGGAGATATGATGTTAATCGGGTCTTGATTCGCTTGACGCTGCTG
binding signal [1]: 5.8 z-score | binding signal [2]: 5.33 z-score | binding signal [3]: 6.74 z-score | binding signal [4]: 8.37 z-score | binding signal [5]: 2.53 z-score | binding signal [6]: 4.8 z-score | binding signal [7]: 5.93 z-score
